The target in one experiment is COMMD8. Kind of experiment: pooled miR-30 sensor sort-seq; sequence = guide strand. The following applies: shRNA.
TTGATTTCATCTTTCCTACTTT displayed a sensor-assay potency score (higher = more potent) of -0.353.
Same read-out and setting: under TATTGCTGCTTTCTCAGCCTGG stands -0.453; under AACAGTGTGATAATCTTGGTAC, -0.396.
For TATTTTGTGAAGAAGCTGCGGG, the sensor-assay potency score (higher = more potent) worked out at 0.366.
On the same count and under the same terms, to TTTCTCTTGACAGAGCCTGTTT belongs -0.392.

The next experiment deals with COPE. The experiment is described as above. The conditions noted are these: shRNA.
For TTGACCAGCGTCTCTGGGTAGC, the sensor-assay potency score (higher = more potent) was -0.621.
As for ATTCTCTTCAGCTCCTTCCGGG, the sensor-assay potency score (higher = more potent) is -0.00872.
Same read-out and setting: to TCAGCTGGGACAGGTATCGGTT belongs -0.759; to TTGATGAAGGGATGGGACCTGT, -0.268; to TTCTCTTCAGCTCCTTCCGGGC, -0.99.
Take TTACGTCGAACAGCTCGTCTAC: the sensor-assay potency score (higher = more potent) was -0.753.
The sequence AAAGTCGTTCTCCTTGGCCTGG showed a sensor-assay potency score (higher = more potent) of -1.24.
TTGATAGCTTCACCCGCTGCGC returned a sensor-assay potency score (higher = more potent) of -1.31.
Turning to TTTACGTCGAACAGCTCGTCTA, the sensor-assay potency score (higher = more potent) was -1.05.
As for TCATCTCTCGGTCCAGCTCGGC, the sensor-assay potency score (higher = more potent) was -1.47.
In the case of AACAGCTCGTCTACCTCCCCGG, the sensor-assay potency score (higher = more potent) is -0.819.
Same read-out and setting: under TTCTTTACGTCGAACAGCTCGT stands -0.53.

A further experiment concerns the target COPS6. The experiment is described as above. The following applies: shRNA.
In the case of TTCCTTGTCAATGATAATCTTC, the sensor-assay potency score (higher = more potent) was -0.166.
TCGTAGAGGACATTGAACTTGT yielded a sensor-assay potency score (higher = more potent) of 0.432.
Regarding AATCTGTCTTGAACTTGTCTGT, the sensor-assay potency score (higher = more potent) is -0.335.
TTGATCATAAAAATCTGTCTTG displayed a sensor-assay potency score (higher = more potent) of 0.185.
TTCAACTTCAGAAAGAGGGGGC: the sensor-assay potency score (higher = more potent) was 0.785.
In turn, TCTGTCTTGAACTTGTCTGTGC displayed a sensor-assay potency score (higher = more potent) of 0.397.
TACTGCTGCATCCACCTCCATC showed a sensor-assay potency score (higher = more potent) of -1.31.
In turn, TTAAACTGCTCCTCCTTGGTGT showed a sensor-assay potency score (higher = more potent) of 0.63.
TTGTCAATGATAATCTTCTCTT had a sensor-assay potency score (higher = more potent) of -0.44.
TTGTCTGTGCTGAGCACCGGGA returned a sensor-assay potency score (higher = more potent) of -0.77.
On to TTGAACTTGTTCACAAACTGGT, for which the sensor-assay potency score (higher = more potent) was 0.64.
Still for that read-out and setting: to TTGTCGGTCGTAGAGGACATTG belongs -1.74.

Another experiment deals with COPS7A. The experiment is described as above. The conditions noted are these: shRNA.
As for TAATACAATCTATATACCCTTC, the sensor-assay potency score (higher = more potent) is -0.206.
The same measure, in the same setting: to TTGGTTGGCACGGCTCACCTGC belongs -0.606; to TACACTTTACTTTAGCAGCCAG, -0.419; to TTTACTTTAGCAGCCAGGGTGA, -0.299.
Sequence TAGTGTGACAGGATTCTAGGAT came in with a sensor-assay potency score (higher = more potent) of 0.596.
TAGGAGCAGAAATTGCTCCTGG displayed a sensor-assay potency score (higher = more potent) of -0.149.
For TTAGTGGAGGAAGATTCCGGGC, the sensor-assay potency score (higher = more potent) was -0.887.
In turn, TTCAGCTAAGTAGTCAGCGTAT had a sensor-assay potency score (higher = more potent) of -0.555.
Regarding TTCTAGGATGAACATGTCCAGT, the sensor-assay potency score (higher = more potent) is -1.29.
TTATTCTTCTGAGCCTCTGTTA had a sensor-assay potency score (higher = more potent) of -0.522.
TCTAACATTGGGCATGTCCAGC came in with a sensor-assay potency score (higher = more potent) of -1.04.

For the origin of these results see the OligoGym collection.
Also: reference of the scale not given here.
